Hits are enriched below; roughly 12% of the tested compounds scored in any of these assays.
SARS PLP yeast: blocks SARS-CoV papain-like protease in a yeast assay. 0.19% of 330,000 active. S. cerevisiae expressing SARS-CoV PLpro, growth rescue. AID 485353. Potency, µM (doses to about 32.9 µM), most hits filed as activators; calls by dose curve; note: nearly all actives have a fitted effect of over 55% in size
HCV inhibitor: blocks hepatitis C virus | Huh7.5.1 HCVcc-Cre infection, luciferase reporter, 44 h | 3.4% of 340,000 active | AID 651820 | Potency, µM (series often up to 41.8 µM), usual class: inhibitors
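Cells seeded at 1,000/well and cultured 4 h, then compounds added followed by HCVcc-Cre virus (~0.5 moi). After 44 h further culture, luciferase substrate was added, plates held 15 min at room temperature, and luminescence read for 15 sec.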
Pf growth 48h: P. falciparum growth inhibition at 48 hours (one generation). P. falciparum luciferase growth in erythrocytes, 48 h. Potency, µM (highest dose often 28.7 µM), actives largely listed as inhibitors. 5.9% of 310,000 active. AID 504832
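In quantitative HTS format, infected erythrocytes bearing luciferase-reporter parasites were treated for a single generation at 37 C. Luminescence after adding detection reagent served as the growth measure.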
NS1 inh: inhibitors of influenza NS1 protein function | Potency, µM (series often up to 46.1 µM) | 0.4% of 270,000 active; calls by dose curve; note: actives are rising curves; nearly all actives have a fitted effect of over 50% in size
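OD600 was taken as the measure of yeast growth restored by compound in an NS1-expressing S. cerevisiae strain. Cells had been washed out of glucose medium and diluted 1:100 into galactose -URA medium, pH 6.0.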
Pf growth 96h: P. falciparum growth inhibition at 96 hour, primary screen for plastid delayed-death inhibitors. Potency, µM (titrated, usually from 28.7 µM), actives largely listed as inhibitors. AID 504834. 6.9% of 320,000 active. P. falciparum luciferase reporter growth, 96 h
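Luminescence readout: decreased luciferase signal marks inhibited growth of reporter-expressing P. falciparum in infected red cells (2% hematocrit, 0.05% parasitemia final), exposed to compound two generations (96 h, 37 C, 5% CO2).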
AMA1-RON2 inh: AMA1-RON2 (P. falciparum) interaction inhibition; AlphaScreen AMA1-biotinylated RON2 peptide binding; Potency, µM (highest dose often 58.2 µM), usual class: inhibitors; 0.2% of 360,000 active; note: nearly all actives have a fitted effect of over 45% in size
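AMA1 (3D7) with his tag at 25 nM final met compounds first, then biotinylated RON2 peptide at 25 nM; detection used donor plus acceptor beads, 10 µg/mL apiece, read by AlphaScreen after 30 min at room temperature.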
Each line names hits and unclear results; the compound was inactive in the other large screens. Unless noted, calls come from the whole dose curve; as a rule, active = well fitted curve in the direction sought with a large enough effect; inconclusive = small, poorly fitted or top-dose-only effect, or another doubt; inactive = no such curve, though single readings can be large; an effect the other way counts as inactive or inconclusive.

C=CC[C@H]1CC(C)=C[C@H](CC=C)N1C(=O)c1cc(COc2ccccc2SC)on1	HCV inhibitor 13µM, Pf growth 96h inconclusive
CCCS(=O)(=O)NC(=O)C1(C)CCCN(C(=O)c2ccccc2F)C1 (stereo unspecified)	none (no result: SARS PLP yeast, HCV inhibitor, Pf growth 48h, NS1 inh, Pf growth 96h)
CN(C)CCNc1ncnc2oc(-c3ccccc3)c(-c3ccccc3)c12	HCV inhibitor 3.16µM, Pf growth 48h inconclusive, Pf growth 96h inconclusive
COc1cc(OC)cc(C(=O)N/N=C/c2ccc(OC)c(COc3ccc(F)cc3)c2)c1	HCV inhibitor inconclusive
O=C(/C=C/c1cccs1)c1cc(Cl)ccc1O	Pf growth 48h inconclusive, AMA1-RON2 inh inconclusive
COc1ccccc1Oc1ccc(S(=O)(=O)N2CCCCC2)cc1NC(=O)CCNC(C)=O	Pf growth 48h 11.7µM, Pf growth 96h 5.86µM (no result: HCV inhibitor)
Cc1ccc(S(=O)(=O)N2CCC(=O)N(C(COCc3cccc(C(F)(F)F)c3)C(C)C)CC2)cc1 (stereo unspecified)	Pf growth 48h inconclusive, Pf growth 96h 10µM
COCCNC(=O)C(OC(=O)c1nsc(Cl)c1Cl)C(C)C (stereo unspecified)	Pf growth 96h inconclusive (no result: NS1 inh)
Cc1cnc(NC(=O)c2cc3c(C)nn(-c4ccccc4)c3s2)s1	HCV inhibitor inconclusive, Pf growth 48h 6.6µM, Pf growth 96h inconclusive
COc1ccc(S(=O)(=O)Nc2ccc(N3CCOCC3)cc2)cc1	none (no result: Pf growth 48h)
COC(=O)CCCN1C(=O)NC(c2ccc(-c3ccccc3)cc2)C(C(=O)OCc2ccccc2)=C1C (stereo unspecified)	HCV inhibitor inconclusive (no result: Pf growth 48h, NS1 inh, Pf growth 96h)
Cc1ccc(CN2C(=O)/C(=C\c3ccc(C(=O)NCc4cccnc4)cc3)Oc3ccccc32)cc1	Pf growth 48h inconclusive, Pf growth 96h 1.7µM (no result: AMA1-RON2 inh)
Cc1ccc(NC(=O)c2ccc(-c3nn(C)c(=O)c4ccccc34)cc2)c(C)c1	HCV inhibitor inconclusive, Pf growth 96h 6.57µM (no result: Pf growth 48h)
CCCCC(=O)OCc1c(-c2cccc(OC)c2)ncc2ccccc12	Pf growth 96h inconclusive (no result: NS1 inh)
O=C(COC(=O)c1nc(Cl)ccc1Cl)NCc1ccc(Cl)cc1	Pf growth 48h inconclusive (no result: NS1 inh)
O=C(CSc1nc2ccccc2n1Cc1ccc(Cl)cc1)N/N=C/c1ccccc1C(=O)O	NS1 inh inconclusive
Cc1ccc(OCCSCc2nnc(NC(=O)Nc3cccc(Cl)c3)s2)cc1	HCV inhibitor inconclusive, Pf growth 48h 11.7µM, Pf growth 96h inconclusive
Cc1c(NC(=O)CN2CCN(c3ccc(O)cc3)CC2)c(=O)n(-c2ccccc2)n1C	Pf growth 48h inconclusive, Pf growth 96h 6.6µM (no result: NS1 inh)
O=C(O)c1ccc2c(=O)n3c(nc2c1)/C(=C/c1cccc(Cl)c1Cl)CCCC3	Pf growth 96h 12µM
CCN(CC)C(=O)C1CCN(Cc2cn(C)nc2-c2ccc(Oc3ccccc3)cc2)CC1	Pf growth 48h 7.4µM
Cc1ccc(-c2noc(CNS(=O)(=O)c3ccccc3)n2)cc1	none
COc1cccc(-n2c(C)c3c(OC)cccc(=O)c3c2C)c1	Pf growth 48h 4.15µM, NS1 inh inconclusive, Pf growth 96h inconclusive, AMA1-RON2 inh inconclusive
CC(Sc1nc2ccccc2c(=O)n1C)C(=O)N(C)C1CCCCC1 (stereo unspecified)	HCV inhibitor inconclusive, Pf growth 48h 1.85µM, Pf growth 96h inconclusive (no result: NS1 inh)
CCCCN(C(=O)c1cccc(-n2cnnn2)c1)c1c(N)n(CCCC)c(=O)[nH]c1=O	none (no result: SARS PLP yeast, HCV inhibitor, Pf growth 48h, NS1 inh, Pf growth 96h)
COC(=O)CCC(=O)OC1(C)C(=O)C=C2C=C(C3CC3)N(Cc3ccco3)C=C2C1=O (stereo unspecified)	Pf growth 48h 11.7µM, Pf growth 96h inconclusive
COc1cc(/C=N/NC(=O)c2cc3ccccc3[nH]2)ccc1O	Pf growth 48h inconclusive, Pf growth 96h inconclusive
Cc1coc2c(C)c3oc(=O)c(CCC(=O)N4C[C@H]5C[C@@H](C4)c4cccc(=O)n4C5)c(C)c3cc12	Pf growth 48h 3.29µM, Pf growth 96h inconclusive
C[C@H]1C(=O)N(C)CCN1Cc1cn(C)nc1-c1ccc(Oc2ccccc2)cc1	HCV inhibitor inconclusive, Pf growth 48h inconclusive
c1ccc(C[n+]2cccc(-c3ccccc3)c2)cc1	Pf growth 48h 2.1µM, Pf growth 96h 0.66µM
Cc1ccc(NC(=O)c2ccc(-c3nn(C)c(=O)c4ccccc34)cc2)cc1	HCV inhibitor 12.6µM, Pf growth 96h 10.4µM (no result: Pf growth 48h)
CC(/C=N/NC(=O)c1ccncc1)=C\c1ccc(C(C)C)cc1	Pf growth 48h 4.7µM, Pf growth 96h 5.2µM
O=C(CN1CCN(c2ccc(O)cc2)CC1)Nc1ccc2c(c1)OCCCO2	HCV inhibitor 6.3µM, Pf growth 48h inconclusive, Pf growth 96h inconclusive (no result: NS1 inh)
COc1ccc(-c2nn(C)c3sc(C(=O)NCc4ccco4)cc23)cc1OC	HCV inhibitor inconclusive
COc1ccc(-n2c(-c3ccccc3)c[n+]3c2CCC3)cc1	HCV inhibitor 10µM, Pf growth 48h inconclusive, Pf growth 96h inconclusive
CCc1cc2cc(C)cc(C)c2[nH]c1=S	none (no result: NS1 inh)

From PubChem BioAssay
